Structures are written as SMILES. Among all 330,000 compounds or so, about 1,900 (0.58%) were called active. Another 4% or so got no clear call; they are omitted. Not all results are given here. Potency and affinity values are given separately. Values without a mark were called inactive. No stated cut-off is given here; in the data, inconclusive means inhibition above about 70% without an active follow-up result; inactive means below that.

A short description of this assay: M. tuberculosis growth inhibition, HTS (AID 449762).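 Further: bacterial growth assessed after seven days of incubation.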 To be noted: M. tuberculosis H37Rv growth inhibition, 7H9 media; at 25 µM; hits give high values.
For the molecule `COCC1CCN(C(=O)c2cc(COc3ccccc3SC)on2)C1` (stereo not drawn), the inhibition is -1.2%.

For `CSc1ccccc1OCc1cc(C(=O)N2CCSCC2)no1`, the inhibition was 4.18%.

Regarding `CCOC(=O)[C@@]12C(=O)C(=O)N[C@]1(c1ccccc1)C1OCCCC12` (stereo partly drawn), the inhibition is 1.95%.

Take `COc1ccc(Cn2c(-c3ccc(C)cc3)nc3c(c(=O)c4ccccc4n3C)c2=O)cc1`: the inhibition was -5.96%.

In the case of `Cn1c2ccccc2c(=O)c2c(=O)n(Cc3ccco3)c(-c3ccc(F)cc3)nc21`, the inhibition was 0.8%.

For `Cc1noc(C)c1CSCC(=O)Nc1cccc(C(F)(F)F)c1`, the inhibition was -7.37%.

For `CCCCCCc1cc2cc(C(=O)Nc3ccccc3)c(=O)oc2cc1O`, the inhibition is -5.44%.

`CCCCCCc1cc2cc(C(=O)NC)c(=N)oc2cc1O`: the inhibition is 2.6%.

For the molecule `CCc1ccc(CNn2cnnc2SCC(=O)NC(C)(C)C)cc1`, the inhibition was -7.47%.

In the case of `CC1CN(CC(=O)Nc2ccc([N+](=O)[O-])cc2Br)CC(C)O1` (stereo not drawn), the inhibition was 0.73%.

On to `NC(N)=NNC(=O)c1ccccc1Cl`, for which the inhibition was -5.25%.

In the case of `CCC/C(=N/NC(=O)c1ccccc1Cl)c1ccccc1`, the inhibition is 8.2%.

On to `CN(Cc1ccccc1)CC(O)COc1ccc(CNCc2nccn2C)cc1` (stereo not drawn), for which the inhibition was -8.78%.

Consider `NC(=O)CC(NC(=O)c1ccccc1)c1ccc(N2CCC(Cc3ccccc3)CC2)c([N+](=O)[O-])c1` (stereo not drawn), for which the inhibition is 5.54%.

For the molecule `CC(C)OCCCn1c(-c2ccco2)nc2nc3ccccc3nc21`, the inhibition was 0.09%.

With `CCCCCn1c(-c2ccco2)nc2nc3ccccc3nc21`, the inhibition is 16.5%.

As to `C/C(=N\OCC(=O)Nc1ccccc1C(C)(C)C)c1ccc2c(c1)OCCO2`, the inhibition was 9.78%.

For `O=C(Cn1cnc2scc(-c3ccc(Br)cc3)c2c1=O)N1CCOCC1`, the inhibition is 2.04%.

In the case of `Clc1ccc(CNC23CN4CN(CN(C4)C2)C3)c(Cl)c1`, the inhibition was -14.8%.

With `O=C(Nc1ccncc1)c1cc(S(=O)(=O)N2CCCC2)ccc1Cl`, the inhibition was 5.2%.

Turning to `N#Cc1nc(-c2ccc(OCc3ccccc3Cl)cc2)oc1NCCCn1ccnc1`, the inhibition is 0.78%.

Regarding `N#Cc1nc(-c2ccc(OCc3ccc(Cl)cc3)cc2)oc1NCCCn1ccnc1`, the inhibition is 0.8%.

Consider `COc1ccc(C2C(C(C)=O)=C(O)C(=O)N2c2cccnc2)c(OC)c1` (stereo not drawn), for which the inhibition was -10.5%.

Consider `O=C1C(Cl)=C(N2CCOCC2)C(=O)N1c1cccc(C(F)(F)F)c1`, for which the inhibition is 8.59%.

Take `Cc1cccc(N2C(=O)C(Cl)=C(N3CCOCC3)C2=O)c1`: the inhibition is -0.44%.

As for `CCOC(=O)C(=O)N1CCC(Cc2ccccc2)CC1`, the inhibition was 1.59%.

Consider `CCOCC(=O)N1CCC(Cc2ccccc2)CC1`, for which the inhibition is 12.3%.

In the case of `Cc1oc(-c2ccccc2F)nc1CSCC(=O)NC1CCCC1`, the inhibition was -11.2%.

On to `CC(C)(Oc1ccc(F)cc1)C(=O)OCC(=O)c1ccc(S(C)(=O)=O)cc1`, for which the inhibition is 3.45%.

Take `CCOC(=O)c1nn(-c2cccc(Cl)c2)c2nc(Nc3ccccc3)cc(=O)n12`: the inhibition was -3.5%.

Turning to `CCOC(=O)c1nn(-c2ccc(F)cc2)c2nc(Nc3ccccc3)cc(=O)n12`, the inhibition was 38.7%.

Take `O=C(Nc1ccccc1)C1CC(=O)n2ncnc2N1` (stereo not drawn): the inhibition was -4.59%.

Regarding `Cc1ccc(S(=O)(=O)N2[C@@H](c3ccc(Br)cc3)C(C(=O)O)=CC[C@H]2c2ccc(Cl)cc2)cc1`, the inhibition is 9.55%.

As to `CCN(CC)C(=O)c1ccc(C(=O)c2c(C)cc(C)cc2C)cc1`, the inhibition was -0.54%.

As for `COc1ccc2c(Cl)c(-c3nnc(SCC(N)=O)n3C)sc2c1`, the inhibition is -4.23%.

With `COc1ccc2c(Cl)c(-c3nnc(SCC(=O)c4ccccc4)n3C)sc2c1`, the inhibition was 5.59%.

As for `COc1ccc(NC(=O)c2ccc3c(=O)n(-c4ccc(OC)cc4OC)c(=S)[nH]c3c2)c(OC)c1`, the inhibition was 40%.

For `CC(=O)c1cccc(CN2CCC(CO)(CCCc3ccccc3)CC2)c1`, the inhibition was -3.4%.

With `Cc1ccccc1-c1ncc(CN2CCC(CO)(CCCc3ccccc3)CC2)cn1`, the inhibition was 22.1%.

With `Cc1c(-n2cc(C(=O)O)c(=O)c3cc(F)c(N4CCCC4)c(F)c32)c(=O)n(-c2ccccc2)n1C`, the inhibition is 5.31%.

For `Cc1cc(C)c(NC(=O)c2cn3c4c(c(N5CCN(C)CC5)c(F)cc4c2=O)OCC3C)c(C)c1` (stereo not drawn), the inhibition was 9.2%.

As for `CCOc1cc(S(=O)(=O)N2CCN(S(=O)(=O)CC)CC2)c(OCC)cc1-n1cnnn1`, the inhibition was 0.44%.

For the molecule `O=C(O)/C=C/C(=O)Nc1nccs1`, the inhibition is -2.62%.

Consider `O=C1C(C=NCCCN2CCCC2=O)=C(O)c2ccccc21`, for which the inhibition is -5.89%.

In the case of `COc1ccc(Cl)cc1NS(=O)(=O)c1cccc(C(=O)NC2CC2)c1`, the inhibition was 1.57%.

As to `COc1ccc(-c2oc(NC(=O)c3ccc(C)cc3)c(C#N)c2-c2ccc(OC)cc2)cc1`, the inhibition was 5.32%.

As for `COc1ccc(-c2oc(NC(C)=O)c(C#N)c2-c2ccc(OC)cc2)cc1`, the inhibition is 3.57%.

`Cc1cc(C(=O)O)cc(S(=O)(=O)Nc2c(C)nn(C)c2C)c1C`: the inhibition was -1.21%.

In the case of `COc1cccc2cc(C(=O)OCc3ccccc3)c(=O)oc12`, the inhibition was 10.5%.

`CN1OC(COC(=O)c2ccc(Cl)cc2)CC1c1ccccc1` (stereo not drawn): the inhibition is 19.7%.

On to `CN1OC(COC(=O)c2ccccc2)CC1c1ccccc1` (stereo not drawn), for which the inhibition is 66.5%.

`CCCn1cc(S(=O)(=O)c2ccc(F)cc2)c(=O)c2cc(OCC)ccc21`: the inhibition is 4.19%.

Consider `CC(=O)Nc1ccc(S(=O)(=O)Oc2cccc(/C=N/N=C3/NC(=O)C(CC(=O)O)S3)c2)cc1` (stereo not drawn), for which the inhibition was -3.02%.

Take `O=C(Nc1cccc(C(F)(F)F)c1)C(Sc1cccc[n+]1[O-])c1ccccc1` (stereo not drawn): the inhibition is 0.11%.

Regarding `O=C(Nc1ccc(Cl)cc1C(F)(F)F)C(Sc1cccc[n+]1[O-])c1ccccc1` (stereo not drawn), the inhibition was 16.4%.

Regarding `CS(=O)(=O)N(CC(=O)Nc1ccc(Br)cc1F)C1CCCCC1`, the inhibition was -1.79%.

As to `CC(=O)NCCC(=O)Nc1ccc(C(N)=O)cc1`, the inhibition is 3.35%.

As to `O=C(/C=C/c1ccc([N+](=O)[O-])cc1)OCC(=O)N1c2ccccc2Sc2ccccc21`, the inhibition was 3.32%.

Regarding `CC(C)(C)c1ccc(C(=O)C=[N+]=[N-])cc1`, the inhibition is -1.15%.

With `CCOc1ccc(C(=O)/C=C/c2ccccc2C(F)(F)F)cc1`, the inhibition is 9.8%.

Take `COc1ccc(CC(=O)NNC(=O)CCc2ccccc2)cc1OC`: the inhibition was 0.55%.

With `O=C(NCC(O)c1ccccc1)c1ccccc1` (stereo not drawn), the inhibition was -1.58%.

`Cc1ccc(C)c(Cc2c(C)nc3c(C(=O)NCc4ccc5c(c4)OCO5)cnn3c2C)c1`: the inhibition is 65.9%.

Consider `CN1C(=O)/C(=C/c2ccc(OCc3cccc(F)c3)cc2)NC1=S`, for which the inhibition is 14.5%.

Turning to `Cc1cccc(NC(=S)Nc2ccccn2)c1`, the inhibition is -7.66%.

`CCCNC(=S)Nc1ccc(Oc2ccccc2)cc1`: the inhibition is -11%.

Consider `CCCNC(=S)Nc1ccccc1`, for which the inhibition was 0.1%.

In the case of `COc1ccc(NC(=S)Nc2ccccn2)cc1`, the inhibition was -2.6%.

Turning to `N#Cc1cc2c(nc1SCc1cccnc1)CCCCC2`, the inhibition is 7.53%.

With `CC1CCN(S(=O)(=O)c2ccc(S(=O)(=O)N3CCC4(CC3)OCCO4)cc2)CC1`, the inhibition is 0.35%.

As to `Cc1cc(NC(=O)/C=C/C(=O)N(CC(=O)NC2CCCC2)c2cccc3ccccc23)no1`, the inhibition is -2.08%.

On to `COc1ccc(CCNCC2C(Oc3ccc(Cl)cc3)C(=O)N2c2ccccc2C)cc1OC` (stereo not drawn), for which the inhibition is 11.7%.

Take `COC(=O)c1ccc2c(=O)[nH]c(COC(=O)CCC(=O)c3ccc(Cl)cc3)nc2c1`: the inhibition is 0.04%.

For `Cc1cc(=O)c2ccc3ccccc3c2[nH]1`, the inhibition was 10.2%.

In the case of `CCCc1c(C)nc2ccc(OC)cc2c1SCCC(=O)O`, the inhibition was -2.63%.

For `COc1ccc(C(=O)Nc2cc3c(cc2Cl)OCCCO3)cc1`, the inhibition is 5.96%.

Turning to `CCc1ccccc1NC(=O)CSc1nc2n[nH]c(C)c2c(=N)n1-c1cccc(OC)c1`, the inhibition was 7.97%.

For `COc1cccc(NC(=O)CSc2nc3n[nH]c(C)c3c(=N)n2-c2cccc(OC)c2)c1`, the inhibition was -0.47%.

In the case of `O=C(CSc1ccc(Br)cc1)N1CCN(C(=O)c2ccco2)CC1`, the inhibition is 2.56%.

As to `O=C(c1ccc2c(c1)OCO2)C1CCCN(Cc2cn[nH]c2-c2ccccc2)C1` (stereo not drawn), the inhibition is 4.84%.

Regarding `COc1ccc(C(=O)C2CCCN(Cc3cn[nH]c3-c3ccccc3)C2)cc1OC` (stereo not drawn), the inhibition was 2.2%.

For `CC1Cc2cccc3c(O)c(C(=O)c4nn[nH]n4)c(=O)n1c23` (stereo not drawn), the inhibition was 14.9%.

Turning to `N#Cc1nc(COc2ccccc2)oc1N1CCCC1`, the inhibition is -0.06%.

As to `CC(C)NC(=O)c1onc(CSc2ccc(F)c(F)c2)c1C(=O)NC(C)C`, the inhibition is 8.4%.

Take `CC(C)NC(=O)c1onc(CSc2cccc(F)c2)c1C(=O)O`: the inhibition was 33.3%.

With `COc1ccc(C)cc1N(C(=O)c1snc(C(N)=O)c1N)C(C(=O)NC1CCCC1)c1ccc(F)cc1` (stereo not drawn), the inhibition is 41.8%.

Consider `CCOC(=O)c1sc(NC(=S)NC(=O)c2cccc(Cl)c2)c(C(=O)OCC)c1C`, for which the inhibition was 3.64%.

Turning to `C#C[C@]1(O)CC[C@H]2[C@@H]3CCc4cc(OC)ccc4[C@H]3CC[C@@]21C`, the inhibition was -0.52%.

In the case of `C#C[C@]1(O)CC[C@H]2[C@@H]3CCc4cc(O)ccc4[C@H]3CC[C@@]21C`, the inhibition is 2.29%.

`Cc1cc(C)nc(Sc2nc(Nc3ccccc3)nc(Sc3nc(C)cc(C)n3)n2)n1`: the inhibition was -5.43%.

For `Cc1csc(SCCN2C(=O)c3ccccc3C2=O)n1`, the inhibition was 1.44%.

For `O=[N+]([O-])c1ccc2nc(-c3ccccc3)oc2c1`, the inhibition is -0.96%.

As to `O=[N+]([O-])c1ccc2c(c1)oc1ccccc12`, the inhibition was -7.51%.
